Assay [1] in a line: liver-stage malaria parasite growth inhibition, primary screen, cell-based, HepG2, luciferase luminescence, HepG2 viability (AID 624349; in the data active = parasite load remaining mostly below about 12%, no sharp cut-off; inactive = mostly above about 10%;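 note: 100% = mean of DMSO negative control wells on the same plate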). The following applies: P. berghei liver stage in HepG2, luciferase luminescence, concentration not given here; parasite load remaining: stronger effect = lower value; viability: measured here: HepG2 viability without parasites.
Assay [2] can be described thus: differential killing of epithelial or mesenchymal cells, primary screen, imaging, PC-3E GFP, TEM4-18 mCherry, co-culture (AID 1345086;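 active = compounds killing one labelled cell type while sparing the other, by normalised counts and ratio limits, not self-fluorescent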;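 for all read-outs here: cells exposed to compound for 72 h before imaging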;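 for red/green cell ratio (normalised): normalised mesenchymal count divided by normalised epithelial count so high means epithelial killing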). The following applies: imaging cell counts, at 1 µM; for red/green cell ratio (normalised): actives lie on both sides, counts scaled to control wells, 1 = unselective.
Assay [3] is described as follows: sensitizers of A549 cells to miR-34 induction, primary screen, imaging, A549 dox-inducible miR-34, nuclei and caspase counts (AID 1347080). As to conditions: A549 miR-34 inducible, Hoechst nuclei count, 48 h.
The nature of assay [4]: survival rescue of mitochondrial mutant cells in low glucose, primary screen, MELAS cybrids, Rieske KO mouse fibroblasts, CellTiter-Glo (AID 1508586;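 active = mean z-score across replicates of 1.96 or higher in either the MELAS or the Rieske mutant cell line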;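 note: z relative to plate mean and SD of compound and empty wells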). On the technique in general: Cellular ATP, detected with luciferase, serves as a proxy for viable cell number.
Assay [5] can be described thus: hESC survival regulators, cell-based (AID 493140; call rule not given here;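 note: cells exposed to compounds for four days before counting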). The following applies: human embryonic stem cell survival screen; stronger effect = higher value.
Assay [6] addresses NAD(+) hydrolase SARM1 (Homo sapiens) (UniProt Q6SZW1). The assay is described as follows: SARM1 TIR NADase inhibitors, cell lysate, NAD-Glo luminescence (AID 1508614;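 active = compound whose remaining NAD level is above about 45 nM, limit read from the data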;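 note: higher remaining NAD means stronger inhibition of SARM1 NADase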). As to conditions: SAM-TIR HEK293T lysate NADase, at 1 µM, stronger effect = higher value.
The mark [7] stands for this setting: measured here: epithelial PC-3E GFP cell survival.
Where [8] appears, read: measured here: mesenchymal TEM4-18 mCherry cell survival.
Setting [9] is: stronger effect = lower value, cell number ratio, induced over uninduced.
Setting [10] is: measured here: relative caspase fold change +Dox/-Dox.
[11] abbreviates: measured here: total cells with miR-34 induction, stronger effect = lower value.
Setting [12] is: measured here: total cells without miR-34 induction.
Setting [13] is: MELAS cybrid survival, CellTiter-Glo 48 h, stronger effect = higher value.
Where [14] appears, read: Rieske KO mouse fibroblast survival, CellTiter-Glo 72 h.

SMILES strings stand for the structures. “And” between values parts separate entries of the source, which are not always exact repeats. Equal entries are not always repeated. The source made the active and inactive calls.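 Rule for the calls, unless noted: active = compounds whose cell count with miR-34 switched on is under 0.7 times the count with it off; inactive = the rest.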 Residues, ends and D or L forms follow the SMILES beside them.

NAD(+) hydrolase SARM1 (Homo sapiens), sequence (Q6SZW1 whole entry, looked up): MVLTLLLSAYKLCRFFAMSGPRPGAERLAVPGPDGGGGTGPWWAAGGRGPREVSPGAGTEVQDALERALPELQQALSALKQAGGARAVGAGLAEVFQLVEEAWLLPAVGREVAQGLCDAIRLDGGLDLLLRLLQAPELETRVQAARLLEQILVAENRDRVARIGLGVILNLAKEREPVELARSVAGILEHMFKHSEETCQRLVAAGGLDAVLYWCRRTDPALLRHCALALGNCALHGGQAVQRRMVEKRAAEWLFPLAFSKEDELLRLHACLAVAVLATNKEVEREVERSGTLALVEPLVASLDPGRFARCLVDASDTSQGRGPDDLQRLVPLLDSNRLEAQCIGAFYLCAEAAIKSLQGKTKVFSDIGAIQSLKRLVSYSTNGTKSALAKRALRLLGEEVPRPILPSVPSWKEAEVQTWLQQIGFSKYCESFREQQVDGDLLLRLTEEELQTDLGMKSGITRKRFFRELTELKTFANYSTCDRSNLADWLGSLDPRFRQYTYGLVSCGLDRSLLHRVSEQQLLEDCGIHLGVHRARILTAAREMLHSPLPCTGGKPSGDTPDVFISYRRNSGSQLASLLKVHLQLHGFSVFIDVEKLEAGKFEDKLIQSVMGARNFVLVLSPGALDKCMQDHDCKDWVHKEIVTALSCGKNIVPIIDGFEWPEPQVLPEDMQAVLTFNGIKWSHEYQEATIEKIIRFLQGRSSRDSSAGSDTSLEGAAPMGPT

As to `CC1(O)CCOC(=O)C1` (stereo not drawn), in assay [1], the parasite load remaining is 86.9% (inactive). Also, in assay [1], the viability (commonly a read-out of living cells in per cent, often relative to untreated cells) came to 107%. The red/green cell ratio (normalised) in assay [2] is 1.07 (inactive). Also, the normalised cell number worked out at 0.95 in assay [2] (setting [7]) and 1.02 in assay [2] (setting [8]). For the same molecule, the fold change was 0.969 (inactive) in assay [3] (setting [9]) and 0.886 in assay [3] (setting [10]). In addition, the figures for the cell count in assay [3] (setting [11]) and in assay [3] (setting [12]) were 8270 and 8540, respectively. Also, the values for the z-score in assay [4] (setting [13]) and in assay [4] (setting [14]) were -0.827 (inactive) and -0.633, respectively.
With `CCC[C@@H]1C[C@@H](C(=O)N[C@@H](C2O[C@H](SC)[C@H](O)[C@@H](O)[C@H]2O)[C@H](C)Cl)N(C)C1` (stereo partly drawn), in assay [5], the survival is 18.7 (inactive). Also, the parasite load remaining in assay [1] is 39.2% (inactive) and 98.8% (inactive) and 83.4% (inactive). In assay [1], the viability was 46.1% and 89% and 92.6%. Also, in assay [2], the red/green cell ratio (normalised) is 1.26 (inactive). The normalised cell number in assay [2] (setting [7]) came out at 1.17; in assay [2] (setting [8]), 1.47. The fold change in assay [3] (setting [9]) was 0.895 (inactive) and 0.881 (inactive); in assay [3] (setting [10]), 1.74 and 1.41. For the same molecule, the cell count in assay [3] (setting [11]) is 9010 and 10700; in assay [3] (setting [12]) it was 10100 and 12200. Moreover, the z-score was 0.619 (inactive) in assay [4] (setting [13]) and -0.624 in assay [4] (setting [14]).
Turning to `O=C(O)Cc1cc(I)c(Oc2ccc(O)c(I)c2)c(I)c1`, in assay [5], the survival was 18.8 (inactive). Besides, the parasite load remaining in assay [1] is 35.5% (inactive) and 118% (inactive). The viability in assay [1] was 46% and 91.7%. The red/green cell ratio (normalised) in assay [2] was 0.98 (inactive). For the same molecule, the results for the normalised cell number in assay [2] (setting [7]) and in assay [2] (setting [8]) were 1.1 and 1.08, respectively. Further, the fold change in assay [3] (setting [9]) is 1.03 (inactive) and 0.918 (inactive) and 0.892 (inactive); in assay [3] (setting [10]), 0.599 and 1.29 and 1.64. Besides, the cell count is 7190 and 8760 and 9000 in assay [3] (setting [11]); 6990 and 9530 and 10100 in assay [3] (setting [12]). Also, the z-score is -0.0879 and -3.89 (inactive) in assay [4] (setting [13]); 5.02 and -3.53 in assay [4] (setting [14]). In addition, the remaining NAD in assay [6] was 10 nM (inactive).
In the case of `FC(F)(Cl)C(F)(F)Cl`, in assay [2], the red/green cell ratio (normalised) was 1.02 (inactive). The normalised cell number amounted to 0.91 in assay [2] (setting [7]) and 0.93 in assay [2] (setting [8]). Also, the values for the fold change in assay [3] (setting [9]) and in assay [3] (setting [10]) were 0.926 (inactive) and 0.734, respectively. For the same molecule, the cell count in assay [3] (setting [11]) amounted to 9510; in assay [3] (setting [12]), 10300. Further, the remaining NAD in assay [6] was 10 nM (inactive).
In the case of `Oc1ccc2ccccc2c1`, the red/green cell ratio (normalised) in assay [2] is 0.96 (inactive). Further, the figures for the normalised cell number in assay [2] (setting [7]) and in assay [2] (setting [8]) were 0.82 and 0.79, respectively. The fold change in assay [3] (setting [9]) is 0.874 (inactive); in assay [3] (setting [10]) it was 1.01. Besides, the cell count in assay [3] (setting [11]) was 7170; in assay [3] (setting [12]), 8200. Moreover, in assay [6], the remaining NAD was 10 nM (inactive).
Take `O=C1/C(=C/c2cccs2)CCC/C1=C\c1cccs1`: the red/green cell ratio (normalised) in assay [2] is 1 (inactive). Moreover, the normalised cell number in assay [2] (setting [7]) was found to be 0.96; in assay [2] (setting [8]), 0.97. Besides, the fold change in assay [3] (setting [9]) was 0.964 (inactive); in assay [3] (setting [10]), 1.06. The cell count in assay [3] (setting [11]) worked out at 7510; in assay [3] (setting [12]), 7800. Moreover, in assay [6], the remaining NAD was 10 nM (inactive).
Regarding `CC(C)[C@H](NC(=O)[C@H](CC(=O)O)NC(=O)[C@H](CCCCN)NC(=O)[C@@H](N)CCCN=C(N)N)C(=O)N[C@@H](Cc1ccc(O)cc1)C(=O)O` (H-RKDVY-OH), in assay [2], the red/green cell ratio (normalised) is 0.91 (inactive). In addition, the values for the normalised cell number in assay [2] (setting [7]) and in assay [2] (setting [8]) were 1.09 and 0.99, respectively. Besides, the fold change is 0.895 (inactive) in assay [3] (setting [9]) and 0.732 in assay [3] (setting [10]). The cell count in assay [3] (setting [11]) was found to be 8230; in assay [3] (setting [12]), 9190. The remaining NAD in assay [6] is 10 nM (inactive).
In the case of `C[C@H](N[C@@H](CCc1ccccc1)C(=O)O)C(=O)N1Cc2ccccc2C[C@H]1C(=O)O`, the red/green cell ratio (normalised) in assay [2] was 0.82 (inactive). The normalised cell number in assay [2] (setting [7]) stood at 1.1; in assay [2] (setting [8]), 0.91. In addition, the values for the fold change in assay [3] (setting [9]) and in assay [3] (setting [10]) were 0.868 (inactive) and 0.983, respectively. In addition, the values for the cell count in assay [3] (setting [11]) and in assay [3] (setting [12]) were 8350 and 9630, respectively. For the same molecule, the remaining NAD in assay [6] was 10 nM (inactive).
Take `CC1(C)OC(=O)C(OCC2CC2)=C1c1ccc(S(C)(=O)=O)cc1`: in assay [2], the red/green cell ratio (normalised) is 1.08 (inactive). Besides, the normalised cell number was 1.02 in assay [2] (setting [7]) and 1.1 in assay [2] (setting [8]). The fold change in assay [3] (setting [9]) was 0.945 (inactive); in assay [3] (setting [10]), 0.86. Also, the cell count was found to be 8900 in assay [3] (setting [11]) and 9420 in assay [3] (setting [12]). In assay [6], the remaining NAD was 10 nM (inactive).
In the case of `CCCCCCCCCCCCCCCC(=O)OCC(O)[C@H]1OC(=O)C(O)=C1O` (stereo partly drawn), in assay [1], the parasite load remaining is 30.5% (inactive). The viability in assay [1] was 230%. The red/green cell ratio (normalised) in assay [2] was 1.11 (inactive). Besides, the normalised cell number in assay [2] (setting [7]) was 1.1; in assay [2] (setting [8]), 1.22. Besides, the fold change in assay [3] (setting [9]) was 1.02 (inactive) and 0.87 (inactive); in assay [3] (setting [10]) it was 0.52 and 0.622. In addition, the cell count in assay [3] (setting [11]) was 7640 and 11300; in assay [3] (setting [12]), 7530 and 13000. Further, the values for the z-score in assay [4] (setting [13]) and in assay [4] (setting [14]) were -0.179 (inactive) and -0.164, respectively.
With `Cc1ccc(S(=O)(=O)NCl)cc1`, in assay [2], the red/green cell ratio (normalised) is 0.85 (inactive). Further, the normalised cell number in assay [2] (setting [7]) came to 0.97; in assay [2] (setting [8]), 0.83. The fold change in assay [3] (setting [9]) is 0.925 (inactive); in assay [3] (setting [10]), 0.99. In addition, the cell count in assay [3] (setting [11]) is 8910; in assay [3] (setting [12]), 9630. For the same molecule, the remaining NAD in assay [6] is 10 nM (inactive).

The values above are taken from PubChem BioAssay.
